Measured values from publication PMC12820563, “FoxP3 forms a head-to-head dimer in vivo and stabilizes its multimerization on adjacent microsatellites”.
Over roughly 16,000 sequences, “rpm ratio (pull-down/input)” has its median near 0.5; the highest 2% begin near 5.5. For the sample, the highest values were picked, then their nearest neighbours and some sequences at random.

These sequences were tested against T1, MBP-FoxP3dN (Mus musculus, UniProt Q99JB6 188-423) (assay: PD-seq (MBP pull-down with sequencing); 20 mM Tris-HCl pH 7.5, 100 mM NaCl, 1.5 mM MgCl2, 0.4 uM protein, 0.1 uM dsDNA library, 30 min, room temperature, amylose pull-down; high values mean tight binding). Settings: protein: recombinant; tags: His6-MBP; chain copies: 2; dsDNA, one strand shown.
T1 sequence: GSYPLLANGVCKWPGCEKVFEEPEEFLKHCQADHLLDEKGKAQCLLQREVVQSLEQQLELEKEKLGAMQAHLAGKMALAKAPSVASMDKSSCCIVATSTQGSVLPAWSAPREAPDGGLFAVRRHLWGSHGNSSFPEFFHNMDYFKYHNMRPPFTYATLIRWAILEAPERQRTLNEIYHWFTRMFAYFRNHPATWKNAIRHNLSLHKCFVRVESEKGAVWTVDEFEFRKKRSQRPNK
How it was run: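 Mouse FoxP3 or FoxP1 fragment lacking the N-terminus, His6-MBP-tagged and expressed in E. coli, was incubated at 0.4 µM with 0.1 µM Klenow-filled degenerate double-stranded DNA library for 30 min at room temperature in Tris pH 7.5 buffer with NaCl and MgCl2. Complexes captured on amylose resin were washed three times and their DNA sequenced on Illumina. Binding is reads-per-million enrichment of pull-down over input, replicates pooled.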

Compared with “GATGATTGTTCTCCCAGCTGATGAATTGAATAGATCGAGTAAACAAATTTTCCTAATCTTTCTGTTCAAGCGCCATCTAC”, “GATGATTGTTCTCCCAGCTGATGAATTTGGTGCCTCGAGTAAACAAATTTTCCTAATCTTTCTGTTCAAGCGCCATCTAC” is higher in binding signal: 0.257 RPM ratio (pull-down/input) for the first, 1.91 RPM ratio (pull-down/input) for the second.

Compared with “GATGATTGTTCTCCCAGCTGATGAATTATGCATTTCGAGTAAACAAATTTTCCTAATCTTTCTGTTCAAGCGCCATCTAC”, “GATGATTGTTCTCCCAGCTGATGAATTATGATTTTCGAGTAAACAAATTTTCCTAATCTTTCTGTTCAAGCGCCATCTAC” is lower in binding signal: 7.25 RPM ratio (pull-down/input) for the first, 1.8 RPM ratio (pull-down/input) for the second.

Going from “GATGATTGTTCTCCCAGCTGATGAATTATGCAGCTCGAGTAAACAAATTTTCCTAATCTTTCTGTTCAAGCGCCATCTAC” to “GATGATTGTTCTCCCAGCTGATGAATTATGCAATTCGAGTAAACAAATTTTCCTAATCTTTCTGTTCAAGCGCCATCTAC”, the binding signal rises from 3.11 RPM ratio (pull-down/input) to 5.58 RPM ratio (pull-down/input).

Compared with “GATGATTGTTCTCCCAGCTGATGAATTTATGCAATCGAGTAAACAAATTTTCCTAATCTTTCTGTTCAAGCGCCATCTAC”, “GATGATTGTTCTCCCAGCTGATGAATTATGCAAATCGAGTAAACAAATTTTCCTAATCTTTCTGTTCAAGCGCCATCTAC” is lower in binding signal: 4.25 RPM ratio (pull-down/input) for the first, 1.16 RPM ratio (pull-down/input) for the second.

First: GATGATTGTTCTCCCAGCTGATGAATTATGAATTTCGAGTAAACAAATTTTCCTAATCTTTCTGTTCAAGCGCCATCTAC
Second: GATGATTGTTCTCCCAGCTGATGAATTATGCATCTCGAGTAAACAAATTTTCCTAATCTTTCTGTTCAAGCGCCATCTAC
The binding signal of the first is lower: 1.57 RPM ratio (pull-down/input) for the first, 7.47 RPM ratio (pull-down/input) for the second.

First: GATGATTGTTCTCCCAGCTGATGAATTATGAATCTCGAGTAAACAAATTTTCCTAATCTTTCTGTTCAAGCGCCATCTAC
Second: GATGATTGTTCTCCCAGCTGATGAATTGAGGCCGTCGAGTAAACAAATTTTCCTAATCTTTCTGTTCAAGCGCCATCTAC
The binding signal of the first is higher: 2.3 RPM ratio (pull-down/input) for the first, 0.905 RPM ratio (pull-down/input) for the second.

Compared with “GATGATTGTTCTCCCAGCTGATGAATTAACTGTTTCGAGTAAACAAATTTTCCTAATCTTTCTGTTCAAGCGCCATCTAC”, “GATGATTGTTCTCCCAGCTGATGAATTTCTGCAATCGAGTAAACAAATTTTCCTAATCTTTCTGTTCAAGCGCCATCTAC” is higher in binding signal: 0.641 RPM ratio (pull-down/input) for the first, 3.01 RPM ratio (pull-down/input) for the second.

Going from “GATGATTGTTCTCCCAGCTGATGAATTGCAGCAATCGAGTAAACAAATTTTCCTAATCTTTCTGTTCAAGCGCCATCTAC” to “GATGATTGTTCTCCCAGCTGATGAATTGATGCAATCGAGTAAACAAATTTTCCTAATCTTTCTGTTCAAGCGCCATCTAC”, the binding signal rises from 2.72 RPM ratio (pull-down/input) to 5.86 RPM ratio (pull-down/input).

First: GATGATTGTTCTCCCAGCTGATGAATTGCAACCATCGAGTAAACAAATTTTCCTAATCTTTCTGTTCAAGCGCCATCTAC
Second: GATGATTGTTCTCCCAGCTGATGAATTTTTGCAATCGAGTAAACAAATTTTCCTAATCTTTCTGTTCAAGCGCCATCTAC
The binding signal of the first is higher: 4.48 RPM ratio (pull-down/input) for the first, 3.95 RPM ratio (pull-down/input) for the second.

Compared with “GATGATTGTTCTCCCAGCTGATGAATTGCAATCATCGAGTAAACAAATTTTCCTAATCTTTCTGTTCAAGCGCCATCTAC”, “GATGATTGTTCTCCCAGCTGATGAATTGTTGCAATCGAGTAAACAAATTTTCCTAATCTTTCTGTTCAAGCGCCATCTAC” is higher in binding signal: 2.79 RPM ratio (pull-down/input) for the first, 5.54 RPM ratio (pull-down/input) for the second.

Compared with “GATGATTGTTCTCCCAGCTGATGAATTGCAACAATCGAGTAAACAAATTTTCCTAATCTTTCTGTTCAAGCGCCATCTAC”, “GATGATTGTTCTCCCAGCTGATGAATTGATGCCATCGAGTAAACAAATTTTCCTAATCTTTCTGTTCAAGCGCCATCTAC” is lower in binding signal: 7.74 RPM ratio (pull-down/input) for the first, 3.67 RPM ratio (pull-down/input) for the second.

Going from “GATGATTGTTCTCCCAGCTGATGAATTCTATTAATCGAGTAAACAAATTTTCCTAATCTTTCTGTTCAAGCGCCATCTAC” to “GATGATTGTTCTCCCAGCTGATGAATTTCTTGCCTCGAGTAAACAAATTTTCCTAATCTTTCTGTTCAAGCGCCATCTAC”, the binding signal falls from 0.561 RPM ratio (pull-down/input) to 0.494 RPM ratio (pull-down/input).

Going from “GATGATTGTTCTCCCAGCTGATGAATTTGGCGGCTCGAGTAAACAAATTTTCCTAATCTTTCTGTTCAAGCGCCATCTAC” to “GATGATTGTTCTCCCAGCTGATGAATTCTATAGTTCGAGTAAACAAATTTTCCTAATCTTTCTGTTCAAGCGCCATCTAC”, the binding signal rises from 0.668 RPM ratio (pull-down/input) to 0.74 RPM ratio (pull-down/input).

Compared with “GATGATTGTTCTCCCAGCTGATGAATTGCCCGAGTCGAGTAAACAAATTTTCCTAATCTTTCTGTTCAAGCGCCATCTAC”, “GATGATTGTTCTCCCAGCTGATGAATTGCATCCATCGAGTAAACAAATTTTCCTAATCTTTCTGTTCAAGCGCCATCTAC” is higher in binding signal: 0.303 RPM ratio (pull-down/input) for the first, 5.42 RPM ratio (pull-down/input) for the second.

Compared with “GATGATTGTTCTCCCAGCTGATGAATTATCGTATTCGAGTAAACAAATTTTCCTAATCTTTCTGTTCAAGCGCCATCTAC”, “GATGATTGTTCTCCCAGCTGATGAATTCGGCAAGTCGAGTAAACAAATTTTCCTAATCTTTCTGTTCAAGCGCCATCTAC” is lower in binding signal: 1.35 RPM ratio (pull-down/input) for the first, 1.34 RPM ratio (pull-down/input) for the second.

Compared with “GATGATTGTTCTCCCAGCTGATGAATTGTTAGTGTCGAGTAAACAAATTTTCCTAATCTTTCTGTTCAAGCGCCATCTAC”, “GATGATTGTTCTCCCAGCTGATGAATTTTTTACGTCGAGTAAACAAATTTTCCTAATCTTTCTGTTCAAGCGCCATCTAC” is lower in binding signal: 4.19 RPM ratio (pull-down/input) for the first, 0.246 RPM ratio (pull-down/input) for the second.

In the case of “GATGATTGTTCTCCCAGCTGATGAATTTGTTTAGTCGAGTAAACAAATTTTCCTAATCTTTCTGTTCAAGCGCCATCTAC”, the binding signal is reported as 7.22 RPM ratio (pull-down/input).
